This is an account of results in PubChem BioAssay (NCATS).

For test [1], the target named is Cytochrome P450 1A2 (Homo sapiens) (UniProt P05177). Briefly: p450-cyp1a2 (AID 410; calls by dose curve; also: potency is read from the fitted curve at half-maximal effect). The gist of the method: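 Luminescent demethylation readout: Luciferin-ME (100uM, equal to Km) turned over by 20nM CYP1A2 for 60 min at room temperature after NADPH regeneration addition, following 10 min compound preincubation. Normalization used 57 uM furafylline as full inhibition.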

For test [2], the target named is Glucocorticoid receptor (Homo sapiens) (UniProt P04150). Briefly: GR-GFP Redistribution (AID 450;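 active = compounds whose dose series gives a full or clear partial fitted curve of increased nuclear translocation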; also: potency is read from the fitted curve at half-maximal effect).
Test [3] shares this target. Briefly: GR-EFC Redistribution (AID 451; calls by dose curve; also: potency is read from the fitted curve at half-maximal effect). To be noted: CHO-K1 GR-EFC translocation, beta-gal luminescence, 2 h. The gist of the method:
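CHO-K1 cells expressing nuclear EA and GR-ED fragments of b-gal; compounds titrated up to 46 uM final, 2 h at 37 C. GR nuclear translocation read as complemented b-gal luminescence after 1 h RT detection.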

Test [4] addresses Mitogen-activated protein kinase 10 (Mus musculus) (UniProt Q61831). As to the kind of experiment: JNK3 AlphaScreen Assay (AID 530; active = well fitted curve in either direction with a large enough effect, not every such curve was filed as active;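 also: kinase came from lysate of stimulated human HepG2 cells; signal reports phosphorylation of biotinylated GST-cJun 1-79 at Ser73 with 10 µM ATP; % is scaled to controls: 0 for no effect and ±100 for the full control effect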). Put shortly: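 Activity was read by AlphaScreen after JNK3-containing HepG2 lysate (cytokine pre-activated) phosphorylated biotinylated GST-cJun with 10 uM ATP at room temperature. Phospho-Ser73 cJun antibody with Protein-A acceptor beads provided detection.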
(In general: Alpha assays give light when donor and acceptor beads are brought close together.)

The target of test [5] is ATP-dependent 6-phosphofructokinase (Trypanosoma brucei brucei) (UniProt O15648). As to the kind of experiment: qHTS Assay to Find Inhibitors of T. brucei phosphofructokinase: hit validation (AID 492961). Also: % is scaled to controls: 0 for no effect and ±100 for the full control effect. The gist of the method:
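Luminescence from ADP-Glo reports ADP generated as T. brucei PFK (1.25 nM) phosphorylates 0.5 mM fructose-6-phosphate using 0.1 mM ATP. Reactions ran 45 min at room temperature, pH 8.0.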
(In general: Quantitative high-throughput screening tests each substance at several concentrations.)

Test [6] has as its target DNA dC->dU-editing enzyme APOBEC-3G (Homo sapiens) (UniProt Q9HC16). Briefly: qHTS for inhibitors of Vif-A3G interactions: Validation (AID 588379). Also: 0% is about no effect. Put shortly:
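Yellow fluorescence (Ex 488, Em 500-530) of Vif-coexpressing HeLa A3G-eYFP cells, scanned by Acumen cytometer, reports blocked A3G degradation. Cells plated at 700/well overnight at 37 deg C before compound addition, then a further overnight compound incubation at 37 deg C.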

Test [7] concerns the target Luciferin 4-monooxygenase (Photinus pyralis) (UniProt P08659). As to the kind of experiment: Biochemical firefly luciferase enzyme assay for NPC (AID 624030).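 Also: purified P. pyralis luciferase at 10 nM with luciferin and ATP substrate; 0% = DMSO and -100% = full luciferase inhibition by PTC124 control; nearly all actives have a fitted effect of over 70% in size.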 The gist of the method: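 Purified P. pyralis luciferase at 10 nM in 50 mM Tris Acetate (final), luminescence read within 5 minutes of enzyme addition to compounds. Activity normalised to PTC124 versus DMSO; concentration-response curves classed by r2, magnitude and activity.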

Test [8] in a line: S16 Schwann cell PMP22 intronic element firefly luciferase assay (AID 624032).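 Also: plate controls were DMSO for no effect and PTC124 positive control mean for full effect; nearly all actives have a fitted effect of over 30% in size.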 Put shortly:
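Rat S16 Schwann cells stably carrying firefly luciferase driven by a PMP22 intronic element, in 10% FBS, treated 24 h at 37 C. ONE-Glo luminescence normalized to PTC124 control and DMSO (0%); curves classed by r2, magnitude and activity.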

Test [9] is described as follows: S16 Schwann cell PMP22 intronic element beta-lactamase assay (AID 624044; calls by dose curve;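 also: 0% = DMSO and -100% = potassium clavulanate positive control; nearly all actives have a fitted effect of over 15% in size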). To be noted: S16 rat Schwann cells, PMP22 element beta-lactamase FRET, 24 h; ratio activity, negative = inhibition: at 38.3 µM (top of the series). The gist of the method: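 Beta-lactamase reporter under a PMP22 intronic regulatory element in stable S16 rat Schwann cells; 24 h compound exposure. 460 nm blue signal normalized between DMSO (0%) and potassium clavulanate, with 535 nm FRET tracking viability; curves classed by r2 and response.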

The next test relates to 7G8. As to the kind of experiment: qHTS profiling for inhibitors of Plasmodium falciparum proliferation (AID 504749). Also: nearly all actives have a fitted effect of over 60% in size. Also: potency is read from the fitted curve at half-maximal effect.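 As to activity, negative = inhibition: 0% = DMSO vehicle and full inhibition = artemisinin control.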 To be noted: P. falciparum in erythrocytes, SYBR Green DNA, 72 h; series mostly up to 28.7 µM. The gist of the method:
(§1)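 Each compound contacts P. falciparum-infected red blood cells for 72 h at 37 C; lysis buffer (Tris, EDTA, saponin, Triton X, SYBR Green I) is added and fluorescence measured next morning; values normalized to controls.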

In another test the test system is AA1029. Described as above. The settings on record: P. falciparum in erythrocytes, SYBR Green DNA, 72 h; series mostly up to 28.7 µM. Put shortly: as §1
The next test relates to ATS95. The description is as above. The settings on record: P. falciparum in erythrocytes, SYBR Green DNA, 72 h; series mostly up to 28.7 µM. Put shortly:
as §1

The subject of a further test is C2A. The test is described as above. The settings on record: P. falciparum in erythrocytes, SYBR Green DNA, 72 h; series mostly up to 28.7 µM. Put shortly: as §1
Another test deals with CP252. The test is described as above. To be noted: P. falciparum in erythrocytes, SYBR Green DNA, 72 h; series mostly up to 28.7 µM. Put shortly: as §1
The test system of another test is CP262. The description is as above. To be noted: P. falciparum in erythrocytes, SYBR Green DNA, 72 h; series mostly up to 28.7 µM. The gist of the method: as §1
Another test has as its system ECU. Described as above. To be noted: P. falciparum in erythrocytes, SYBR Green DNA, 72 h; series mostly up to 28.7 µM. Put shortly: as §1
Another test has as its system JCK. Described as above. To be noted: P. falciparum in erythrocytes, SYBR Green DNA, 72 h; series mostly up to 28.7 µM. Put shortly:
as §1

A further test deals with PAD. The test is described as above. To be noted: P. falciparum in erythrocytes, SYBR Green DNA, 72 h; series mostly up to 28.7 µM. The gist of the method: as §1
In a further test the test system is PC15. The description is as above. To be noted: P. falciparum in erythrocytes, SYBR Green DNA, 72 h; series mostly up to 28.7 µM. The gist of the method: as §1
The next test has as its system PC49. The description is as above. To be noted: P. falciparum in erythrocytes, SYBR Green DNA, 72 h; series mostly up to 28.7 µM. The gist of the method:
as §1

The next test concerns SC27B. The test is described as above. The settings on record: P. falciparum in erythrocytes, SYBR Green DNA, 72 h; series mostly up to 28.7 µM. Put shortly:
as §1

The subject of a further test is TAB113. The test is described as above. To be noted: P. falciparum in erythrocytes, SYBR Green DNA, 72 h; series mostly up to 28.7 µM. Put shortly: as §1
A short description of test [10]: AP1 Signaling Pathway (AID 357; active = well fitted curve in either direction with a large enough effect, not every such curve was filed as active;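 also: ME-180 reporter cells stimulated with EGF at its EC50 level; % is scaled to controls: 0 for no effect and ±100 for the full control effect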). The settings on record: ME-180 AP-1-bla reporter, EGF-induced, beta-lactamase ratio, 5 h; at 17.2 µM (top of the series) unless noted. Put shortly:
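Titration-series screen for positive or negative modulators of EC50 EGF-induced signaling in ME-180 cells carrying an AP-1-driven beta-lactamase reporter. After 5 hours at 37 degrees Celsius, CCF4 460nm/530nm emission ratio gave %Activity; AC50 values derived.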

Test [11] can be described thus: qHTS Assay for Identification of Small Molecule Agonists for Hypoxia Response Element Signaling Pathway (AID 914; active = well fitted activation curve with a large enough effect in the signal ratio, with a control signal flat, not every such curve was filed as active; the % refers to the signal ratio; also: % of control where 0% means no effect). The settings on record: ME-180 (cervical carcinoma) HRE-bla reporter, beta-lactamase ratio, CoCl2, 17 h; activation: stronger effect = higher value. Put shortly:
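Reporter activity (beta-lactamase, CCF4 460nm/530nm ratio) in HRE-bla ME-180 cells is recorded after 17 h compound exposure with EC50 CoCl2 at 37 degrees Celsius. AC50 values come from titration data.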

Each structure is given as a SMILES string. Unmarked numbers belong to inactive results. Inconclusive results are not listed. Active and inactive are the calls of the source. Unless noted, calls follow the shape of the dose curve; as a rule, active = well fitted curve in the direction sought with a large enough effect; inconclusive = small, poorly fitted or top-dose-only effect, or another doubt; inactive = no such curve, though single readings can be large; an effect the other way counts as inactive or inconclusive.

Chain of Glucocorticoid receptor (Homo sapiens) (P04150 whole entry, looked up): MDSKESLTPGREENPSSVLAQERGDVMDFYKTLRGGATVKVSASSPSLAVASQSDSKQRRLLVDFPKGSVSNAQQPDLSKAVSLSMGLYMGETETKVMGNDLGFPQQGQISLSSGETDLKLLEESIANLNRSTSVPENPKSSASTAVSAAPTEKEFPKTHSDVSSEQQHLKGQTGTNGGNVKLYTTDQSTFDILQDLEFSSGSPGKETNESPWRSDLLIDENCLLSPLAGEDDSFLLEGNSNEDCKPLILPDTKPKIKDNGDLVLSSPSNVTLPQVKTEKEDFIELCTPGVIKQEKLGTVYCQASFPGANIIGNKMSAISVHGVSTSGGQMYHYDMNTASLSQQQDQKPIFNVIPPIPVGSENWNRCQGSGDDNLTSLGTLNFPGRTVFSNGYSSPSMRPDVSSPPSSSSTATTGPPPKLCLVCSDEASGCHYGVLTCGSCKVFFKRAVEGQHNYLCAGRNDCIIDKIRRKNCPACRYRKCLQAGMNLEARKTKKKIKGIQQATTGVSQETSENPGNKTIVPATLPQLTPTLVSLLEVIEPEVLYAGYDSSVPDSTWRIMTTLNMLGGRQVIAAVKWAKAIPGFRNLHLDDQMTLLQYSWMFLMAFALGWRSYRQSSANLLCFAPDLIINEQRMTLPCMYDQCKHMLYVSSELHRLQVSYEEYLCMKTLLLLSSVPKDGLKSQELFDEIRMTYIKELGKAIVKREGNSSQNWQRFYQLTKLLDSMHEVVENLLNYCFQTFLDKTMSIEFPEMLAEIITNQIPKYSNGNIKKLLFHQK
Chain of ATP-dependent 6-phosphofructokinase (Trypanosoma brucei brucei) (O15648 whole entry, looked up): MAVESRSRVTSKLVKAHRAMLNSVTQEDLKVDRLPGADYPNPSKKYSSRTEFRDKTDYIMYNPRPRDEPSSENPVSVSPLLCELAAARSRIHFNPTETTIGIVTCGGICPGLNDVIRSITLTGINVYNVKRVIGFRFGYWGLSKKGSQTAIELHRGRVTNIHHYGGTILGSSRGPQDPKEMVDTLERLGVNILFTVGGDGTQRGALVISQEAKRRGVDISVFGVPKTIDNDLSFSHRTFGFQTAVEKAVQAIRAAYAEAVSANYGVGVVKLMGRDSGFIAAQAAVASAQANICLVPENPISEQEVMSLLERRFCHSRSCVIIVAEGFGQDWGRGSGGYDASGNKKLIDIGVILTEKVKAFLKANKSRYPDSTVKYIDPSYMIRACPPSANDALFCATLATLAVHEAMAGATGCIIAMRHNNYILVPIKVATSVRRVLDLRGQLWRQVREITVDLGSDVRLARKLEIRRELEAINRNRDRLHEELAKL
Chain of DNA dC->dU-editing enzyme APOBEC-3G (Homo sapiens) (Q9HC16 whole entry, looked up): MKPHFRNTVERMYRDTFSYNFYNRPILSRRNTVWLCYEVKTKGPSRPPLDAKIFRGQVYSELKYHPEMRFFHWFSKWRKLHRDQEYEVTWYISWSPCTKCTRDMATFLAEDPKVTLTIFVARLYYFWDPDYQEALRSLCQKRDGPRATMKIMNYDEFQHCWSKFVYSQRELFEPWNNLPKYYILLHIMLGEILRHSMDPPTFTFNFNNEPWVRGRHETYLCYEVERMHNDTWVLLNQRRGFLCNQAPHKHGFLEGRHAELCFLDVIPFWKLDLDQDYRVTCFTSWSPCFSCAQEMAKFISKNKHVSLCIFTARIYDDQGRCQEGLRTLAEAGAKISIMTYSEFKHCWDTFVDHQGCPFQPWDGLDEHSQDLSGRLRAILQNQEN
Chain of Cytochrome P450 1A2 (Homo sapiens) (P05177 whole entry, looked up): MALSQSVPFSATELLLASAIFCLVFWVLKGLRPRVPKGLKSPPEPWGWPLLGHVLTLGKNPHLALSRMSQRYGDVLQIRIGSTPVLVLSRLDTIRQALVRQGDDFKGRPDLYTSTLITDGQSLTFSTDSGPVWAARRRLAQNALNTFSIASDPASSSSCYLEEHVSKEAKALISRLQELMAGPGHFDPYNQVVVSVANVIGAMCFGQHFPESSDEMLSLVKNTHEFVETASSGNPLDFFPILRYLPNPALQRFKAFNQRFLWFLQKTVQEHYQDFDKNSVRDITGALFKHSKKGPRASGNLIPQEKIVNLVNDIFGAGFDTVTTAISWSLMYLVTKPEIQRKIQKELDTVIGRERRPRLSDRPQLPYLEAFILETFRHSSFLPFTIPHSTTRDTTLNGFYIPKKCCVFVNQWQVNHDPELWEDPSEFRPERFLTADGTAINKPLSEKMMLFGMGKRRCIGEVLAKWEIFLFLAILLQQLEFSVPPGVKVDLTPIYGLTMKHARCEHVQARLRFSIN
Chain of Luciferin 4-monooxygenase (Photinus pyralis) (P08659 whole entry, looked up): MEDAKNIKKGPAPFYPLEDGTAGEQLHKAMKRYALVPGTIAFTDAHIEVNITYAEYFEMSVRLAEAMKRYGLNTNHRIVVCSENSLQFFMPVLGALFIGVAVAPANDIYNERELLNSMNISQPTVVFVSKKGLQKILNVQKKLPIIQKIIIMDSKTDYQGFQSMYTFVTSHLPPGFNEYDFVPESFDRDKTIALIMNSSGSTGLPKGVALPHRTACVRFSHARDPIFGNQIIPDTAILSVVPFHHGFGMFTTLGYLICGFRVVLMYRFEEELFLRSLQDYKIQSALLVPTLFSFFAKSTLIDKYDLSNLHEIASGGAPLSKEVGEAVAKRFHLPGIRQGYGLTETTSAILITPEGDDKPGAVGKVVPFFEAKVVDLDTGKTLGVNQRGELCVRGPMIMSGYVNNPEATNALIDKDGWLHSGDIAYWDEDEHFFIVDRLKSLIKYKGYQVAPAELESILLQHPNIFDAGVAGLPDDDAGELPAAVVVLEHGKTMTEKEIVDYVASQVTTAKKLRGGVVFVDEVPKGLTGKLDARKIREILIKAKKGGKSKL

In the case of `CNc1cc(OC)c(C(=O)N[C@@H]2CCN(Cc3ccccc3)[C@H]2C)cc1Cl`, the Potency in [1] was 31.6 µM (active); in [2], above 46 µM; in test [3], above 46 µM; in the test with 7G8, 6.31 µM (active); with AA1029, 14.1 µM (active). For the same molecule, the Potency entry (in test [4]; in [5]; in [7]; in test [8]; in test [9]; in the test on ATS95) was “inactive” throughout. In addition, the Potency result in the test on C2A, in the test on CP252, with CP262, in the test with ECU, in the test with JCK and with PAD was “inactive” each time. In addition, the Potency result in the test with PC15, in the test on PC49, in the test with SC27B and with TAB113 was “inactive” throughout. Also, the call in test [6] was inactive.

For `CCSc1nnc(NC(=O)C(CC)(C(F)(F)F)C(F)(F)F)s1`, the activity change, negative = inhibition in [10] is -19%. Also, in test [2], the Potency is above 20.6 µM.

As to `CCOC(=O)NC(Nc1sc2c(c1C(=O)OC)CCN(C)C2)(C(F)(F)F)C(F)(F)F`, the activity change, negative = inhibition in test [10] is 12.1%. Further, in [2], the Potency is above 20.6 µM. Also, in [11], the activation is 6.5%.
